In PubChem BioAssay AID1347426 (Functional Genomics Laboratory (NCATS/FGL), 2020):
Out of some 31,000 sequences screened, about 1,400 (4.5%) were called active.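 How the source made its calls: active means median seed-adjusted z-score above 1 or below -1; inactive means the rest.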 The sample as a whole holds a higher share of actives than the screen did.

Test: Novel Modifiers of Survival Motor Neuron (SMN) Protein: Gene Identification via Genome-wide siRNA Screen;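 further: luminescence tracks full-length SMN protein made from the SMN2 reporter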
Conditions: HEK293T SMN2-luciferase reporter, siRNA knockdown, 72 h; actives lie on both sides
Outline: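 HEK293T cells stably expressing an SMN2 splicing/cDNA-luciferase reporter were reverse-transfected with a druggable-genome siRNA library and read by luminescence at 72 hours; hits defined by MAD score above 1.0 or below -1.0.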

Sequence | median seed-adjusted z-score
GCCUUUGGUUCGCAAGUUUTT against DYRK2 | 0 (inactive)
GAAGUGUUAUGUAAGGAGATT against EPHX2 | 0 (inactive)
GGCUUAUGGAGGACCCUAUTT against NCOR1 | 0.0767 (inactive)
GGAUAUCAAUUAUUACGCUTT against LIFR | 0.031 (inactive)
UCGAGGAAAUGAUCCGGGATT against GALE | -0.153 (inactive)
CCUCUAGAAGGAUCUAAUATT against MMP19 | 0.43 (inactive)
GCCUUAAAAAGCACCAAAATT against ZNF16 | 0 (inactive)
GAUUGUCUCUUUAGUGGAATT against TGDS | -0.196 (inactive)
UGAAUUUCGUAGUUCCAUATT against CNOT8 | 0.375 (inactive)
CAAACGAGGUGAACGAUGATT against PYGO1 | -1.23 (active)
CAGCCCGUUUUGAAGGGUATT against CRIP3 | 1.7 (active)
GACUUUGACAAAGCGAUUATT against SPTAN1 | -0.233 (inactive)
GGAGUACCGGCUAACAAUATT against MORC4 | 0.13 (inactive)
CUCUCAGACAAGCUACUGATT against CCL27 | 0 (inactive)
GGACUUUGCCUAUGUCUGUTT against TFAP2C | 1.28 (active)
GUCACGUACUCGCUGCUGATT against SMAD6 | -0.167 (inactive)
GCACCAAACUUAGCUACGATT against DIS3L2 | -0.265 (inactive)
CAGCAUACUUUAUCGCCUUTT against DICER1 | 0.101 (inactive)
GACAUCGCAUGGUACAAGATT against NFASC | 0.594 (inactive)
GGAGUGUGAUCGACCCUCATT against KRTAP5-5 | -1.07 (active)
GGCAAGUUCUCCUUCGACATT against ALDH3B1 | 0.148 (inactive)
CCACCAUCCUACAAGCCUUTT against CYP2S1 | -0.196 (inactive)

Sequence | median seed-adjusted z-score
CCGUGCUGACCUCCAAAUATT against HBA1 | -1.03 (active)
GGAUAAUGAGUCGGAAGUATT against CNTN4 | -0.407 (inactive)
GCUGACUACUUGAAGUUCATT against DYRK1A | -1.3 (active)
GGCUUUUGAGCAUCCCAAUTT against CDK4 | 0.346 (inactive)
GAACGAAAGGUCCUCAGUATT against SPATA21 | -1.03 (active)
CGGCUAUGACAAGUCAAUATT against PKDREJ | 0.376 (inactive)
GGUCCAUCCAAAUUGUGGATT against CYP21A2 | -0.26 (inactive)
CCGCUGAGGUGACAACAAATT against XRCC5 | -1.11 (active)
GGAUAAUCGACACUCUGGATT against MATN3 | 0.0972 (inactive)
GAGUAGCAGGAAAAACGAATT against SNX13 | 0.253 (inactive)
CCUAUUUGGUGUUAACAUATT against DIRAS1 | -0.751 (inactive)
AGACGUACCGAGAGGAGUATT against PLA2G2F | 0.508 (inactive)
GCAGGGCAUUUAUGGGACATT against KRT79 | 0.338 (inactive)
GAUACUCGUAUUAAGCCUATT against USP32 | 0.484 (inactive)
GGAAAGUUGAUUUUUAUGATT against MS4A6E | -0.341 (inactive)
CAAAGAUCAUGAUAUUCCATT against JUB | -0.0898 (inactive)
GGUUGAAGCUUAUUGCAGATT against HARS2 | 0 (inactive)
GCUUCACCAUCGAAUCCAATT against FLT4 | -0.861 (inactive)
GGAUCGCCCUGUAUGCUGUTT against LRTM2 | 0.465 (inactive)
CUCCAGAUAUAGACCUCAATT against TRIM22 | 0.363 (inactive)
GGACCUAGUGUGAGCAUAATT against COL14A1 | 0.19 (inactive)
ACACCUGCCUGGUAGAGAATT against FGFR4 | 0.0825 (inactive)

Sequence | median seed-adjusted z-score
CAGUCGAACCUUUCCCAGATT against MSRA | -0.0316 (inactive)
GUGAGAACUUUGACGAUUATT against PMP2 | 0.00618 (inactive)
GGACGAGAAAAACUGCUCATT against CORIN | -0.0274 (inactive)
GGAUUGAAGGUGUUCACUATT against PZP | -0.878 (inactive)
GAUGGAUUCUUGUUCCGUUTT against KCTD16 | 0.00219 (inactive)
CCAUUGACAAUUCAACUUATT against ST8SIA1 | -0.25 (inactive)
AGAUAUAUAAAUCAACGAATT against LSM3 | -1.36 (active)
CAUAACCACUUUAAAGUCATT against GAB1 | 0.373 (inactive)
GAACAGAUGUUUGAGACUUTT against GUCA1A | 0.101 (inactive)
CAAAGAAGCUUUUUCACUATT against CALM2 | 0.127 (inactive)
GAUGCUAUGGAAUACCAUATT against METTL4 | 0.244 (inactive)
GAGAUGCUGUGAGUAGGUATT against TTC9C | -0.571 (inactive)
CAAAGGUUAUUCUGCAUAUTT against CTSO | 0.322 (inactive)
CACCGGUGAGAUUCCCUAUTT against ZNF546 | 0.497 (inactive)
GAACUUGUCUUGCGCAAAATT against ZEB1 | -0.163 (inactive)
CAUCAGUCAUAAUGCCUAUTT against MAP1D | 0.155 (inactive)
CGAUCGAGUGGAUGAAGAATT against MMP24 | -1.28 (active)
GCUCAUCUGGAUAACCUGATT against ZNF513 | -0.0616 (inactive)
CGACAUCAUCAAUAGACGATT against AQR | -1.56 (active)
GGGUUCCAGUAACCAGUGATT against RPP21 | -1.09 (active)
AGAGUGACCUGAUUGAGCATT against CSNK2B | -1.62 (active)
GCGAAUUCAUAAGUCCAUUTT against MTMR9 | 0.133 (inactive)

Sequence | median seed-adjusted z-score
AUCCUUCCCUGAAUCAUCATT against KLRC2 | -0.472 (inactive)
GGCGAGGCUUUAUAGUUGATT against ZNF589 | -0.0897 (inactive)
CAUCUAGGAUUUUAAGGGATT against ASGR1 | -0.128 (inactive)
ACACCUCUCCGGACACCAATT against IRF3 | 0.0117 (inactive)
GGCUGACAGUAGCUAAGCUTT against RAPGEF4 | -0.197 (inactive)
GCACACUUGAGUUUGUGUATT against HES6 | 0.71 (inactive)
CACUUGGAGUGGUGAAUCATT against NCL | 1.33 (active)
GGACAUUGCUGAUCGCUUUTT against DMC1 | -0.00876 (inactive)
GAAUGGAGAGAGAAUUGAATT against B2M | -0.367 (inactive)
GAUGGAUCUUUACAGUUGATT against METTL4 | 0.244 (inactive)
UUCCCAUAUUUAUUCGGACTT against AMH | -0.255 (inactive)
GGCUAUGAUCAAAUCCUUATT against SLC17A4 | 0.262 (inactive)
GCAAAGAUAGAAGAAGAUATT against DDI2 | 1.27 (active)
GAUAAAAACAGUCCUUUCUTT against FXYD3 | 0.254 (inactive)
AGUCAGCUCCGAUACUUCATT against CAPN10 | 0.364 (inactive)
GAGCUAUAGUAAUUGCUCUTT against MIF4GD | 0.373 (inactive)
GUAUCUGCGAGGACGAAAATT against RNF113B | -0.228 (inactive)
GCCUUUUGCUCAUCUCACUTT against TNFSF11 | 0.0212 (inactive)
UGCCCUUGGCUAUCCCUGATT against SLC30A3 | -1.26 (active)
GGACUACACGUACUUCUCATT against KIRREL3 | -0.206 (inactive)
CAGUCGUCAUAAUACUGCATT against SMC4 | 0.646 (inactive)
GCUACGAAAUGCUUGCUCATT against GALT | 0.484 (inactive)

Sequence | median seed-adjusted z-score
GCUCAUUCCUUUUCGAGCATT against PEG3 | 0.5 (inactive)
GCUGAUGACUGUCGUUAUATT against TBX3 | 0 (inactive)
GAAGGGCCUUUUUAUCCAATT against MCTS1 | 0.116 (inactive)
CAGUCUUGAUUCCACUGAATT against PCDHA3 | 0.311 (inactive)
GCUCUUAUGCGACAGUUUATT against PFTK2 | -1.16 (active)
CCUCAUUGAUAACACUAAATT against GBP2 | -0.263 (inactive)
CAGAUAUUAUGAAGAAUUUTT against GALNS | 0.0287 (inactive)
GCAGGACCUUUUAGCAUCUTT against LYL1 | -0.118 (inactive)
CAGUUACUCUGGGAGUAUATT against PRPF3 | -0.289 (inactive)
GGGUUGAAGGUGAUCAUCATT against IMMP2L | 0.919 (inactive)
GGAUAAUACAGUUCGAUUATT against TAF5 | -0.192 (inactive)
CCUUGGAGGAGAUCGCUGATT against TEKT2 | -0.349 (inactive)
AGCGCAUGAUUGACAGUGATT against CACNG1 | -0.452 (inactive)
GAUCCGUUGGUGCAUGAAATT against ABHD2 | -1.21 (active)
GGAACAGUCAUGCUGGAUATT against SLC4A7 | 0 (inactive)
CGACAUUGCCCUGCUCAAATT against ELA2B | -0.154 (inactive)
AAAUCGAUCAGAUCAACAATT against CDC2L1 | -1.14 (active)
GCCUGUGACUCAUACUGGATT against ELF5 | -0.45 (inactive)
CCUCUAACGUACCAUCUAATT against OLAH | -0.44 (inactive)
GUGCCUAAGUCUUUAGUUUTT against IFI35 | 0.105 (inactive)
GGCAGAUAUUUAAGCCUAUTT against HDAC2 | -1.27 (active)
